In PubChem BioAssay (EPA / NIEHS):
Values joined by “and” are separate entries in the source; they are usually repeats but may differ in a detail not shown here. Equal values may be shown once. Records with an inconclusive call do not appear. Active and inactive are the calls of the source. Rule for the calls: active = hit-call score of the fitted dose curve at least 0.9, where 1 is the maximum; inconclusive = response in the unintended direction; inactive = score below 0.9.

biological target: Peroxisome proliferator-activated receptor gamma (Homo sapiens) (UniProt P37231); assay: ATG_PPARg_TRANS: Attagene TRANS-FACTORIAL HepG2 Assay for human Peroxisome Proliferator-activated Receptor-gamma (PPARg) (AID 2283007)
Method in brief: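 Multiplexed reporter transcription units in HepG2, 24 h dosing, reporter transcripts quantified by fluorescent RT-PCR and capillary electrophoresis. Increase over DMSO scored.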

Chain of Peroxisome proliferator-activated receptor gamma (Homo sapiens) (P37231 whole entry, looked up): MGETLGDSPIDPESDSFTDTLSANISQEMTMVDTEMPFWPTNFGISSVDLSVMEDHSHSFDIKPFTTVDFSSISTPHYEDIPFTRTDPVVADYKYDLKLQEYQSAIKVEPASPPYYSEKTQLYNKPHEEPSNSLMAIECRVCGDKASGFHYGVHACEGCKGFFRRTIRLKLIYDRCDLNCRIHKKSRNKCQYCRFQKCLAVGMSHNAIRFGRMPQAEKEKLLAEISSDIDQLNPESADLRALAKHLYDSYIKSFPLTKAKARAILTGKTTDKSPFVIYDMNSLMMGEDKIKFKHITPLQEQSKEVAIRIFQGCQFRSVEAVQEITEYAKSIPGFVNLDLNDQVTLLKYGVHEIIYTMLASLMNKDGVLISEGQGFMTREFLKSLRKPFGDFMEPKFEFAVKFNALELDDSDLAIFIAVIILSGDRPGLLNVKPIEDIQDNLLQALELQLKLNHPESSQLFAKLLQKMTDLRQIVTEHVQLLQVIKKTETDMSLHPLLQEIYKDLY

SMILES	outcome	AC50
OC(Cc1ccccc1Cl)(Cn1cncn1)C1(Cl)CC1 (stereo not drawn)	inactive	
O=S(=O)(C(Cl)(Cl)Cl)C(Cl)(Cl)Cl	inactive	
Cc1cc(Cl)ccc1OC(C)C(=O)O (stereo not drawn)		71.4 µM (active)
O=C(Cc1ccccc1)OCCc1ccccc1	inactive	
CCOP(=S)(OCC)OP(=S)(OCC)OCC		25.8 µM (active)
O=[N+]([O-])c1ccc(Nc2ccccc2)cc1	inactive	
Oc1cccc(-c2ccccc2)c1		34.6 µM (active)
NC(=O)CCl	inactive	
O=c1oc2ccccc2c(O)c1C(CC(O)c1ccc(-c2ccc(Br)cc2)cc1)c1ccccc1 (stereo not drawn)		3.95 µM (active) and 676 nM (active)
C#CCOC(=O)/C=C(C)/C=C/CC(C)CCCC(C)C (stereo not drawn)		27.8 µM (active)
CCCCCCCCCCCCN(C)C	inactive	
CCOC(=O)CCN(SN(C)C(=O)Oc1cccc2c1OC(C)(C)C2)C(C)C		0.713 µM (active)
Cc1ccccc1OP(=O)(Oc1ccccc1C)Oc1ccccc1C	inactive	
O=S(=O)(c1ccc(Cl)cc1)c1cc(Cl)c(Cl)cc1Cl		7.66 µM (active)
N#CCCC(Br)(C#N)CBr (stereo not drawn)	inactive	
CCOC(=O)CC(=O)CCl		22 µM (active)
O=C1C=CC(=O)c2ccccc21		5.98 µM (active)
CC(C)(COCC1CO1)COCC1CO1 (stereo not drawn)	inactive	

SMILES	outcome	AC50
Oc1ccc(Cc2ccc(O)cc2)cc1		15.8 µM (active)
CC(C=O)Cc1ccc2c(c1)OCO2 (stereo not drawn)	inactive	
Nc1c(Oc2ccccc2)cc(O)c2c1C(=O)c1ccccc1C2=O		6.44 µM (active)
CC(C)(C)c1cc([N+](=O)[O-])cc(C(C)(C)C)c1O		5.15 µM (active)
Oc1c(Cl)cc(Cl)cc1Cl		42.5 µM (active)
[Cl][Sn]([c]1ccccc1)([c]1ccccc1)[c]1ccccc1		0.0464 µM (active)
CC1(C)[C@H](C(=O)O[C@H](C#N)c2cccc(Oc3ccccc3)c2)[C@@H]1/C=C(\Cl)C(F)(F)F		5.86 µM (active) and 4.64 µM (active)
Cc1ccc(OP(=O)(Oc2ccc(C)cc2C)Oc2ccc(C)cc2C)c(C)c1		1.3 µM (active)
O=[N+]([O-])c1cccc2ccccc12	inactive	
Cc1ccc2nc3sc(=O)sc3nc2c1		2 µM (active)
c1ccc(-c2cccc(-c3ccccc3)c2)cc1	inactive	
CCC(C)(C#N)N=NC(C)(C#N)CC (stereo not drawn)	inactive	
CCN(CC)C(=O)C(Cl)=C(C)OP(=O)(OC)OC	inactive	
CCOP(=O)(OCC)OC(=CCl)c1ccc(Cl)cc1Cl		27.4 µM (active)
Cc1cccc(OP(=O)(Oc2cccc(C)c2)Oc2cccc(C)c2)c1		13.9 µM (active)
Cc1ccccc1OP(=O)(Oc1ccccc1)Oc1ccccc1		3.74 µM (active)
COCC(=O)N(c1c(C)cccc1C)[C@H](C)C(=O)OC	inactive	
CCCCOC(=O)COC(=O)c1ccccc1C(=O)OCCCC		51.4 µM (active)

biological target: Nuclear receptor subfamily 1 group I member 2 (Homo sapiens) (UniProt O75469); assay: ATG_PXR_TRANS: Attagene TRANS-FACTORIAL HepG2 Assay for human Pregnane X Receptor (PXR) (AID 2283008)
Method in brief: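 Read-out is fluorescence of labelled reporter cDNA fragments separated by capillary electrophoresis after RT-PCR and HpaI digestion. Source: HepG2 cells carrying PXR-GAL4/UAS reporter constructs, treated 24 h; activity fitted upward relative to DMSO.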

Chain of Nuclear receptor subfamily 1 group I member 2 (Homo sapiens) (O75469 whole entry, looked up, the tested form may be a part): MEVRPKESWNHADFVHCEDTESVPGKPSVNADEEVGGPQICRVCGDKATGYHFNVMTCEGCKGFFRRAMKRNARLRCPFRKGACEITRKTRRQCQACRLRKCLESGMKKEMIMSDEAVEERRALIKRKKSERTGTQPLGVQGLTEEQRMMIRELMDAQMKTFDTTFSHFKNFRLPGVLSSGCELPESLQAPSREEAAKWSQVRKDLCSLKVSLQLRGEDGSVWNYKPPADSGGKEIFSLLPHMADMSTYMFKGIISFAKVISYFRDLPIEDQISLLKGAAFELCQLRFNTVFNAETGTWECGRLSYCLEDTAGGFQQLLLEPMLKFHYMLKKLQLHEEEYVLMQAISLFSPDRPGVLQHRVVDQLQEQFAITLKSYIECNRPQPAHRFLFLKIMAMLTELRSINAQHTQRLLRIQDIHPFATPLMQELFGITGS

SMILES	AC50	outcome
OC(Cc1ccccc1Cl)(Cn1cncn1)C1(Cl)CC1 (stereo not drawn)	7.37 µM (active)	
CCOP(=S)(OCC)OP(=S)(OCC)OCC	0.94 µM (active)	
O=[N+]([O-])c1ccc(Nc2ccccc2)cc1	12.3 µM (active)	
C[C@]12CC[C@@H](O)C[C@@H]1CC[C@@H]1[C@@H]2CC[C@]2(C)C(=O)CC[C@@H]12		inactive
Oc1cccc(-c2ccccc2)c1	26.1 µM (active)	
NC(=O)CCl		inactive
O=c1oc2ccccc2c(O)c1C(CC(O)c1ccc(-c2ccc(Br)cc2)cc1)c1ccccc1 (stereo not drawn)	5.19 µM (active) and 7.74 µM (active)	
C#CCOC(=O)/C=C(C)/C=C/CC(C)CCCC(C)C (stereo not drawn)	27.4 µM (active)	
CCCCCCCCCCCCN(C)C		inactive
CCOC(=O)CCN(SN(C)C(=O)Oc1cccc2c1OC(C)(C)C2)C(C)C	14.5 µM (active)	
Cc1ccccc1OP(=O)(Oc1ccccc1C)Oc1ccccc1C	0.0985 µM (active)	
O=S(=O)(c1ccc(Cl)cc1)c1cc(Cl)c(Cl)cc1Cl	1.25 µM (active)	
CCOC(=O)CC(=O)CCl		inactive
O=C1C=CC(=O)c2ccccc21		inactive
CC(C)(COCC1CO1)COCC1CO1 (stereo not drawn)		inactive
Oc1ccc(Cc2ccc(O)cc2)cc1		inactive

SMILES	AC50	outcome
CC(C=O)Cc1ccc2c(c1)OCO2 (stereo not drawn)	21.5 µM (active)	
Nc1c(Oc2ccccc2)cc(O)c2c1C(=O)c1ccccc1C2=O	3.13 µM (active)	
CC(C)(C)c1cc([N+](=O)[O-])cc(C(C)(C)C)c1O	6.49 µM (active)	
Oc1c(Cl)cc(Cl)cc1Cl		inactive
CC1(C)[C@H](C(=O)O[C@H](C#N)c2cccc(Oc3ccccc3)c2)[C@@H]1/C=C(\Cl)C(F)(F)F	152 nM (active) and 288 nM (active)	
Cc1ccc(OP(=O)(Oc2ccc(C)cc2C)Oc2ccc(C)cc2C)c(C)c1	0.0821 µM (active)	
O=[N+]([O-])c1cccc2ccccc12	30.4 µM (active)	
Cc1ccc2nc3sc(=O)sc3nc2c1	6.31 µM (active)	
c1ccc(-c2cccc(-c3ccccc3)c2)cc1	11.5 µM (active)	
CCC(C)(C#N)N=NC(C)(C#N)CC (stereo not drawn)		inactive
CCN(CC)C(=O)C(Cl)=C(C)OP(=O)(OC)OC		inactive
CCOP(=O)(OCC)OC(=CCl)c1ccc(Cl)cc1Cl	0.62 µM (active)	
Cc1cccc(OP(=O)(Oc2cccc(C)c2)Oc2cccc(C)c2)c1	0.521 µM (active)	
Cc1ccccc1OP(=O)(Oc1ccccc1)Oc1ccccc1	0.736 µM (active)	
COCC(=O)N(c1c(C)cccc1C)[C@H](C)C(=O)OC	20.2 µM (active)	
CCCCOC(=O)COC(=O)c1ccccc1C(=O)OCCCC	27.4 µM (active)	
